Bioassay records (PubChem)
Pf growth 48h = Primary qHTS for delayed death inhibitors of the malarial parasite plastid, 48 hour incubation; P. falciparum luciferase growth in erythrocytes, 48 h; Potency, µM (highest dose often 28.7 µM), for the others: top-dose activity change, negative = inhibition, hits mostly inhibitors; hit rate 5.9% among 310,000; AID 504832, 2011; further: potency means the concentration at half of the fitted maximal effect
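Erythrocytes infected with P. falciparum carrying an integrated firefly luciferase reporter (2% hematocrit, 0.1% parasitemia final) were exposed to compounds in RPMI 1640 with 0.5% Albumax at 37 C, 5% CO2. Growth inhibition was scored as reduced luminescence.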
HCV inh = qHTS Assay for Inhibitors of Hepatitis C Virus (HCV). Huh7.5.1 HCVcc-Cre infection, luciferase reporter, 44 h. Potency, µM (doses to about 41.8 µM), for inactives: at the top dose activity change, negative = inhibition, actives largely listed as inhibitors. hit rate 3.4% among 340,000. AID 651820, 2012; further: potency means the concentration at half of the fitted maximal effect
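A cell-based infection assay in which seeded cells (1,000 per well) receive test compound after 4 h, are inoculated with HCVcc-Cre at approximately 0.5 moi, and are incubated 44 h before luminescence detection.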
HCMV inh = qHTS Assay for inhibitors of the human cytomegalovirus (HCMV). HFF cells, HCMV-luciferase reporter, 72 h; active compounds read low. AID 1259415, 2018. hit rate 4.5% among 410,000. activity change, negative = inhibition, % at 57.5 µM; in the data active means activity change below about -60%; inconclusive means no clear call, values can overlap the other calls; inactive means above about -39%
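Compounds were evaluated in HFFs infected with an HCMV luciferase reporter virus (MOI 1 PFU/cell). Luciferase in lysates collected 72 h post infection served as the replication measure.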
Pf growth 96h = Primary qHTS for delayed death inhibitors of the malarial parasite plastid, 96 hour incubation. P. falciparum luciferase reporter growth, 96 h. Potency, µM (top dose mostly 28.7 µM), for inactives: at the top dose activity change, negative = inhibition, usual class: inhibitors. hit rate 6.9% among 320,000. AID 504834, 2011; further: potency means the concentration at half of the fitted maximal effect
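P. falciparum expressing integrated firefly luciferase grown in erythrocytes (2% hematocrit, 0.05% parasitemia final) with compounds for 96 hours at 37 C, 5% CO2. Growth inhibition read as loss of luminescence after adding luciferase detection reagent.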
* = called active by the depositor; ? = inconclusive; / = not tested or not shown; ! = not confirmed by another sample; [ ] = remark or other dose. Most compounds without a hit are left out; they make up all but 13% or so of the library. Unless noted, the call rests on the fitted dose curve; in most records, active means well fitted inhibition curve with a large enough effect; inconclusive means small, poorly fitted or top-dose-only effect, or another doubt; inactive means no such curve, though single readings can be large or run the other way. On the % scale 0 is the no-effect control and ±100 the full control effect.

SMILES | Pf growth 48h | HCV inh | HCMV inh | Pf growth 96h
COc1ccc(CCNC(=O)C(=O)NCCC2CCCCN2S(=O)(=O)c2ccccc2)cc1 (centres undefined) | 14.7µM* | -4.6% | ? | 0.0%
CN(CCOc1ccccc1)CC(=O)Nc1ccc(Cl)c(S(=O)(=O)N(C)C)c1 | -18.8% | -25.7% | -11.8 | 9.28µM*
CC(C)CC1C(=O)N(Cc2cn(CCC3OCCO3)nn2)CCS(=O)(=O)N1Cc1ccc(-c2ccccc2)cc1 (centres undefined) | / | / | -18.8 | /
COc1ccc(-c2nnc(SCC(=O)N3CCN(c4ccccc4)CC3)o2)cc1OC | 38.9% | 6.0%[8.37 µM] | -23.7 | -4.2%
CCN(Cc1ccccc1)C(=O)CCNS(=O)(=O)c1cc(Br)cnc1N | 13.1µM* | 0.1% | 7.1 | 36.6%
Cc1nc2c3ccccc3nc(SCC(=O)c3ccc(Cl)cc3)n2n1 | -4.0% | 25.1µM* | -39.9 | ?
COc1ccc(S(=O)(=O)N2CCOCC2)cc1NC(=O)Cc1cccs1 | ? | 1.6% | -2.8 | ?
Cc1ccc2c(=O)cc(C(=O)Nc3ccc(S(=O)(=O)N(C)Cc4ccccc4)cc3)oc2c1 | / | / | -15.6 | /
COc1ccc(Br)cc1C(=O)Nc1cccc2ccc(C)nc12 | / | / | 24.6 | /
COc1cc(C(=O)N/N=C/c2ccc(OC(=O)c3ccccc3)c(OC)c2)ccc1O | -5.1% | 7.4% | 6.2 | 9.28µM*
COc1ccc(C(CCN2CCCCC2)c2c(O)cc(OC)cc2OC)cc1 (centres undefined) | 0.657µM* | -9.9% | 22.2 | 0.465µM*
CCN(CC)C(=O)CSc1nc2c(sc(=S)n2-c2ccccc2OC)c(=O)n1-c1ccccc1 | 11.7µM* | -20.5% | ? | ?
CCc1ccc(CNC(=O)c2c3c(nc4ccccc24)C(=O)N(C2CCCCC2)C3)cc1 | / | / | 17.3 | /
NNC(=O)C1C(O)CCC2CN3CCc4c([nH]c5ccccc45)C3CC21 (centres undefined) | / | 12.3% | -100.3* | /
C=CC(=O)N1C/C(=C/c2ccc(F)cc2)C(=O)/C(=C\c2ccc(F)cc2)C1 | / | ? | -100.2* | /
O=C(NNC1=C(C(=O)C(F)(F)F)CCC1)c1ccc(Cl)cc1 | 19.4% | -5.6% | 9.7 | 2.94µM*
COc1cccc(NC(=O)CN2C(=O)C3(SCC(=O)N3c3cc(C)cc(C)c3)c3ccccc32)c1 (centres undefined) | / | / | 5.6 | /
Cc1ccc2cc(C(c3nnnn3C3CCCC3)N(Cc3cccnc3)Cc3ccco3)c(=O)[nH]c2c1 (centres undefined) | 13.1µM* | -15.6% | -33.7 | -21.7%
CC(=O)c1cc2c(cc1NC(=O)c1cnn(-c3ccc(C)cc3)c1-n1cccc1)OCO2 | / | / | -30.9 | /
Cc1ccc(NS(=O)(=O)c2ccc3c(c2)CC(=O)N3)c(C)c1 | 15.1% | 9.1% | -32.7 | 15.7%
COc1ccccc1Nc1c2c(nc3ccc(NC(=O)c4ccc(N(C)C)cc4)cc13)CCCC2 | / | / | -101.0* | /
CC(C)[C@H](NC(=O)c1ccc(Cl)cc1Cl)C(=O)N1CCC[C@H]1C(=O)NCCc1ccccc1Cl | / | / | -7.4 | /
Cc1ccccc1Nc1cc(=O)oc2ccccc12 | / | -22.8% | -27.3 | 13.1µM*
Cc1ccc2cc(C(c3nnnn3C3CCCC3)N(Cc3ccco3)Cc3cccs3)c(=O)[nH]c2c1 (centres undefined) | / | -24.0% | -8.6 | ?
CC1=C(c2ccc(C)cc2)S(=O)(=O)N(Cc2ccc(C(=O)Nc3ccc(C)c(F)c3)cc2)C1=O | / | / | -24.2 | /
SMILES | Pf growth 48h | HCV inh | HCMV inh | Pf growth 96h
O=C(Cc1ccc(S(=O)(=O)N2CCOCC2)s1)N1CCN(c2cccc(C(F)(F)F)c2)CC1 | ? | 12.6µM* | / | 10.4µM*
CCN(CC)CCC(=O)N1c2ccccc2Sc2ccc(Cl)cc21 | ? | ? | ? | 1.65µM*
Cc1ccc2cc(CN(Cc3ccc4c(c3)OCO4)Cc3nnnn3Cc3ccco3)c(=O)[nH]c2c1 | ? | 15.8µM*! | ? | 3.6%
CCOc1ccc(CCNC(=O)c2cn(-c3ccc(OC)cc3)c(=O)c3ccccc23)cc1OCC | / | / | -4.1 | /
Nc1ccc(C(=O)NCC(=O)O)cc1 | 11.7µM*! | 40.0% | 3.8 | 9.28µM*!
CCCC(=O)N1c2ncnn2C2(CCCCC2)[C@@H]2CCCC[C@@H]21 | / | / | -7.1 | /
CCC(=O)c1c[nH]c(C(=O)NCCc2ccccn2)c1 | 33.9% | 18.8% | 44.4 | 33.6%
COc1ccc(CCNC(=O)c2cc(-c3ccc(C)cc3O)n[nH]2)cc1OC | / | ? | -9.3 | 7.38µM*
COc1ccc(-n2c(SCC(=O)NCc3ccco3)nc3sc4c(c3c2=O)CCN(C)C4)cc1 | ? | -12.3% | -5.1 | ?
O=c1c2oc3ccccc3c2n(Cc2ccc(Cl)cc2)c(=O)n1Cc1ccco1 | / | / | 0.5 | /
CSc1ccccc1NC(=O)COC(=O)c1ccc(-n2nc(C)cc2C)cc1 | / | -3.2% | -106.6* | /
CCOc1cc2c(cc1OCC)-n1cccc1C(c1cccc(OCC)c1O)NC2 (centres undefined) | 14.7µM* | ? | 9.3 | -20.4%
Cc1cc(S(=O)(=O)C(CNC(=O)c2ccc(OC(C)C)cc2)c2cccs2)ccc1F (centres undefined) | / | / | 2.7 | /
Cc1csc2nc(COc3ccc(NC(=O)C(C)C)cc3)cc(=O)n12 | / | / | 37.4 | /
Cc1cc(C)c(NC(=O)C2CCN(S(=O)(=O)c3c(C)noc3/C=C/c3ccccc3F)CC2)c(C)c1 | / | / | -19.0 | /
CC(C)(C)C1=CC(=O)C(N2CCOCC2)=CC1=O | 10.4µM* | -11.4% | 63.2 | 14.7µM*
CC1=NCCN1CCNC(=O)Nc1ccc(F)cc1 | 5.7% | 11.6% | -8.7 | 0.415µM*
CC1=C(C(=O)Nc2ccccc2)C(c2cccn2C)n2ncnc2N1 (centres undefined) | / | / | 21.2 | /
COc1ccc(F)cc1S(=O)(=O)NCCc1csc(-c2ccc(Cl)cc2)n1 | / | / | -14.6 | /
Cc1cc(Nc2ccccc2)c2c([N+](=O)[O-])cc(C)c(C)c2n1 | ? | ? | -81.0* | ?
Cc1c(CNC2CCCCC2)c(C(=O)O)c(C)n1Cc1ccccc1F | / | / | -0.3 | /
CCOC(=O)C1CCN(S(=O)(=O)c2ccccc2[N+](=O)[O-])CC1 | / | 13.7% | -14.8 | /
CCOC(=O)N1CCN(C(=O)CSc2nnc(-c3ccc(C)c(C)c3)o2)CC1 | / | 1.5% | -16.6 | 9.28µM*
COC(=O)C1CCCCN1C(=O)c1cc(COc2cccc3cnccc23)on1 (centres undefined) | -1.2% | / | -92.0* | -24.7%
CN1CCc2c(sc3nc(SCC(=O)N4CCOCC4)n(-c4ccc(Cl)cc4)c(=O)c23)C1 | ? | ? | 5.4 | -19.4%
Cc1cccc(C)c1N1C(=O)c2ccccc2NC(=O)C1C(=O)NCCOc1ccccc1 (centres undefined) | / | / | 31.1 | /
Cc1ccc(C)c(NC(=O)C2CCN(c3cc(C)nc4c(-c5ccc(Cl)cc5)c(C)nn34)CC2)c1 | / | / | 4.7 | /
COc1ccc(N2CCN(C(CNS(=O)(=O)c3cc(F)ccc3F)c3cccnc3)CC2)cc1 (centres undefined) | / | 2.1% | -106.6* | ?
